Measurements from PubChem BioAssay AID743398 (Broad Institute, 2014).
About 3,600 (1.2%) of roughly 300,000 compounds were called active. Shown is part of a subset that was picked to be rich in actives. Values without a mark were called inactive. Rule as the data show it: active = activation above about 30% (passing the limit was not always enough); inconclusive = no clear call, values can overlap the other calls.

Assay: activation of beta-catenin signaling reporter – cell-based, plate reader, single point, primary screen (AID 743398);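 also: 0% = neutral control wells and 100% = positive control wells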
Settings: Wnt/beta-catenin reporter cell assay, activator, at 9.35 µM, hits give high values
Work on O=C(NCc1ccccc1)[C@H]1CCCN1C(=O)[C@H]1CCCN1C(=O)c1cc(F)cc(F)c1 yielded an activation of 0.924%. Work on CCOC(=O)[C@]12CCCC=C1N(Cc1ccc(Cl)cc1Cl)C(=O)[C@H](CC(=O)N1CCCCC1)C2 yielded an activation of -0.046%. For O=C(O)c1ccc2c(c1)C(=O)N(NC(=O)c1ccc(O)cc1)C2=O, the activation was -0.273%. With c1ccc(CNCc2ccc(CNCc3ccccc3)cc2)cc1 the activation was 0.235%. Work on COc1cc2ccccc2cc1C(=O)Nc1ccc(NC(=O)c2cccs2)cc1 yielded an activation of -6.22%. With CCC(=O)Nc1sc(C(=O)Nc2ccccc2)c(C)c1C(=O)OC the activation was 68.1% (active). In the case of CCCc1cc(C(=O)Nc2ccc(Cl)cn2)cs1, the activation was 39.5% (active). Work on O=C(Nc1ccc(Cl)cc1)C1Cc2c(-c3ccc4c(c3)OCO4)ccnc2O1 (stereo not given) yielded an activation of -2.4%. In the case of Cc1cccc(NC(=O)Nc2ccc3c(c2)OCO3)n1, the activation was 44.4% (active). Work on COc1cc(/C=N\Nc2nc(-c3cccs3)c(NC(C)=O)s2)ccc1O yielded an activation of 7.87%. Work on COc1ccccc1N1CCN(/N=C\C(Br)=C\c2ccccc2)CC1 yielded an activation of 7.85%. C[C@H](CO)N1C[C@H](C)[C@@H](CN(C)C(=O)Nc2ccccc2F)OCc2cn(nn2)CCCC1=O gave an activation of -2.87%. With O=[N+]([O-])c1ccccc1N/N=C1\CCc2ccccc21 the activation was 47.7% (active). For Cn1c(=NC(=O)c2ccco2)sc2cccc(F)c21, the activation was 61.6% (active). Work on Cc1ccc(N)cc1CN1CCN(c2ncc(Cc3ccccc3)cn2)CC1 yielded an activation of -1.28%. O=C(O)/C=C/C(=O)Nc1ccc(F)cc1F gave an activation of -1.57%. CCN1C(=O)[C@@H]2[C@@H]3CN(S(=O)(=O)c4ccccc4C)[C@@H](c4ccc(Cl)cc4)[C@@H]3C(=O)C[C@@H]2C1=O gave an activation of -1.76%. Work on Cc1cc2nc(-c3ccc(F)cc3)c(Cc3ccsc3)n2c(C)c1Br yielded an activation of -0.642%. CCC(=O)N1Cc2cc(C(=O)NCc3cccc(F)c3)nc(-c3cccc(C4=CCCC4)c3)c2[C@H]1CCO showed an activation of -0.49%. For CC(C)(C)Cc1c(C2CCCCC2)nc2ccc(Br)cn12, the activation was -1.26%. OC(c1ccc(Cl)cc1)c1ncc(-c2ccc(Cl)cc2)[nH]1 (stereo not given) gave an activation of 0.492%. Work on CC(C)CNC(=O)c1cc(-c2ccc(Br)cc2)on1 yielded an activation of 26.3%. O=C(Nc1ccc(Cl)c(C(F)(F)F)c1)C1Cc2c(-c3ccccc3Oc3ccccc3)ccnc2O1 (stereo not given) gave an activation of -4.6%. COC(=O)[C@]12C[C@H](CC(=O)N3CCN(C(=O)C4CC4)CC3)C(=O)N(Cc3ccc4c(c3)OCO4)C1=C[C@H](C(C)(C)C)O[C@@H]2C gave an activation of -4.23%. In the case of CC(C)(C)n1cnnc1Sc1ccc([N+](=O)[O-])cn1, the activation was 37.4% (active). In the case of Cc1[nH]nc2c1C(c1ccc(Br)cc1)NC2=O (stereo not given), the activation was 1.31%. With O=C(NNC(=O)C1CCCC1)c1ccc(F)cc1 the activation was -1.64%. For O=S(=O)([N-]c1nc2ccccc2nc1-[n+]1ccc(Cc2ccccc2)cc1)c1ccc(Br)s1, the activation was 88.3% (active). Molecule COC(=O)C1=C(C)N(Cc2cccc(C(F)(F)F)c2)C(=NCc2ccccc2)NC1c1ccccc1C(F)(F)F (stereo not given) has an activation of -15.6%. CCCc1cc(C(=O)Nc2ccc(C(=O)OC)cc2)cs1 gave an activation of 0.573%. With CCC(=O)Nc1ccc2nn(-c3ccc(F)cc3)nc2c1 the activation was 51% (active). Work on O=C1C(Sc2cccc(F)c2)=C[C@@]2(O)CC[C@@H](O)[C@]1(Sc1cccc(F)c1)[C@H]2O yielded an activation of -1.51%. O=C1N/C(=N\N=C\c2ccco2)SC1Cc1ccc(F)cc1 (stereo not given) showed an activation of 1.16%. In the case of Cc1ccc(S(=O)(=O)N2CCN(C(=O)Cn3c(=O)cnc4ccccc43)CC2)c(C)c1, the activation was 68.6% (active). For CC(C)NC(=O)N1Cc2cc(C(=O)NCC(F)(F)F)nc(-c3cccc(-c4cc5ccccc5o4)c3)c2[C@@H]1CCO, the activation was -2.74%. Work on c1ccc(C2=Nc3cccc4cccc(c34)N2)cc1 yielded an activation of -4.88%. In the case of CCOc1ccc(/C(O)=C2\C(=O)C(=O)N(c3ccc(OC)cc3)C2c2ccccc2[N+](=O)[O-])cc1 (stereo not given), the activation was 53.5% (active). In the case of CCCOc1ccc(F)cc1-c1cc(C(=O)Nc2ccc(F)cc2)[nH]n1, the activation was -2.71%. With COc1ccc(CN2CCC(C)(Oc3cccc(F)c3)C2)c2ccccc12 (stereo not given) the activation was -4.58%. COc1ccc2nc(N3CCN(C(=O)c4ccc([N+](=O)[O-])o4)CC3)sc2c1 showed an activation of 2.35%. O=C1Oc2ccccc2C(=O)/C1=C/c1ccccc1O showed an activation of -4.19%. In the case of O=C(Nc1nc2ccc([N+](=O)[O-])cc2s1)c1ccncc1, the activation was 34.4% (active). With COc1ccc(C(=O)NCc2ccc(Cl)cc2)cc1S(=O)(=O)N1CCCC1 the activation was -0.0405%. Molecule O=C(Nc1ccc(C(=O)O)c(O)c1)c1ccccc1 has an activation of -0.311%. In the case of COc1ccc(N=C(C)c2sc3ccccc3c2O)cc1, the activation was 50.3% (active). With CCOC(=O)c1cccc(NC(=O)CCOc2ccccc2)c1 the activation was -0.119%. Molecule COC(=O)[C@H]1C[C@H](OC(=O)NCc2ccccc2)[C@@]2(O)CN(S(=O)(=O)c3ccc(C)cc3)CC2[C@H]1C(=O)OC (stereo not given in full) has an activation of 0.0463%. For COc1cc(/C=C2/C(=O)ON=C2C)ccc1OCc1ccccc1F, the activation was 48.1% (active). COc1ccc(N2c3ccccc3CN(Cc3ccccc3)[C@@H](C)[C@H]2Cc2ccc(-c3ccccc3)cc2)cc1 gave an activation of -4.27%. With COc1ccc(SSc2ccc(OC)cc2C(=O)O)c(C(=O)O)c1 the activation was -2.15%. Work on COC(=O)c1cc2c(c3c4ccccc4n(S(=O)(=O)c4cccc(C)c4)c13)C(=O)N(Cc1ccccc1)C2 yielded an activation of -4.66%. With Cc1ccc(-c2nc(-c3ccncc3)no2)c(C)c1 the activation was 0.571%. For Cc1sc2ncnc(N3CCC(C(=O)NNC(=O)c4ccc(F)cc4)CC3)c2c1C, the activation was 3.2%. In the case of O=C(O)c1ccc2c(c1)C(=O)N(c1ccc(/C=C/C(=O)c3ccccc3)cc1)C2=O, the activation was 31.9% (active). Molecule CN(Cc1ccccc1)C(=O)c1cccc(C(=O)N(C)Cc2ccccc2)c1 has an activation of 1.74%. In the case of CCc1nc2c(OCc3ccc(C(F)(F)F)cc3)cccn2c1N(C)C(=O)CC(C)C, the activation was -1.72%. With CN1CCN(CCNC(=O)Nc2ccccc2[N+](=O)[O-])CC1 the activation was -0.54%. In the case of CC1=C(C(=O)N2CCOCC2)CC(CC(=O)NCC2CCCCC2)C(=O)N1Cc1ccc(F)cc1 (stereo not given), the activation was -1.2%. CN1C(=O)C2CC(O)C(SC3CC4C(=O)N(C)C(=O)C4CC3O)CC2C1=O (stereo not given) showed an activation of -1.16%. COc1ccc(O)c(/C=N/N=C/c2cccc([N+](=O)[O-])c2)c1 gave an activation of 5.49%. O=S(=O)(NCc1ccccn1)c1ccc(Br)s1 showed an activation of -6.83%. Nc1nc2c(ncn2[C@@H]2O[C@H](C(=O)N[C@H](Cc3ccccc3)C(=O)NCC3CCCCC3)[C@@H](O)[C@H]2O)c(=O)[nH]1 gave an activation of -6.28%. CCOC(=O)N1CCC(Nc2c(NCCCN3CCN(CC)CC3)c(=O)c2=O)CC1 showed an activation of 1.91%. For O=C(/C=C/c1ccc([N+](=O)[O-])o1)NNC(=O)c1ccc(F)cc1, the activation was 37.2% (active). CCOC(=O)c1cc2c(nc1NC(=S)Nc1ccccc1)CC(C)(CC)OC2 (stereo not given) gave an activation of 9.37%. Work on Cc1ccc(S(=O)(=O)NCCC(=O)Nc2ccc(C)c(Cl)c2)cc1C yielded an activation of -1.93%. Molecule COC(=O)C1=C(C)N(Cc2cccc(C(F)(F)F)c2)C(=NCc2cccc(C(F)(F)F)c2)NC1c1ccccc1C(F)(F)F (stereo not given) has an activation of -4.8%. For O=C(CSC(=S)N1CCOCC1)c1ccccc1, the activation was 9.4%. C=CCOc1ccc(/C=C2/C(=O)ON=C2C)cc1OCC showed an activation of -0.78%. With COc1ccc(C(C)(O)c2nc(-c3cc(F)cc(F)c3)cs2)cc1 (stereo not given) the activation was -1.38%. With COc1ccc2c(c1)O/C(=C\c1ccccc1O)C2=O the activation was 39.8% (active). O=C(NCc1ccccc1)[C@@H]1CCCN1C(=O)[C@@H](NS(=O)(=O)c1ccc(F)cc1F)C1CCCCC1 showed an activation of -0.246%. O=C1c2ccccc2NC(c2ccccc2O)N1NS(=O)(=O)c1ccccc1 (stereo not given) gave an activation of -0.668%. Molecule CCc1noc(C)c1C(=O)Nc1nc2ccc(OC)cc2s1 has an activation of 9.85%. Molecule Cc1ccc(NC(=O)CN(C)CC(=O)Nc2cccc(F)c2)cc1[N+](=O)[O-] has an activation of -4.16%. With CN(Cc1ccc(C(F)(F)F)cc1)C(=O)[C@H]1O[C@@H](n2cnc3c(N)ncnc32)[C@H](O)[C@@H]1O the activation was -3.24%. COc1ccc(CC(N)c2csc(NC(=O)Nc3ccc(C(C)C)cc3)n2)cc1 (stereo not given) showed an activation of 0.986%. In the case of Cc1cc(N2CCN(C(=O)OC(C)(C)C)C[C@H]2C)ccc1N1CCN(Cc2ccccc2)[C@H](C)C1, the activation was -18.5%. For Cc1ccccc1N(C(=O)CNC(=O)c1cccs1)C(C(=O)NC1CCCC1)c1ccncc1 (stereo not given), the activation was -0.349%. For Cc1ccc2c(c1)N(CC(=O)NCC1CCCO1)C(=O)CO2 (stereo not given), the activation was 6.02%. For O=C(c1ccc(F)cc1)n1c(=S)nc2ccccn21, the activation was 55.5% (active). Molecule Nc1[nH]c(C(=O)c2ccc(Br)cc2)c(-c2ccc3c(c2)OCO3)c1C(=O)NCCc1c[nH]c2ccccc12 has an activation of 0.212%. Work on Cn1c(CNC(=O)c2ccccc2F)nnc1SCc1ccc(F)cc1 yielded an activation of -0.026%. Molecule CC(C)C[C@H](NC(=O)C1CCC(CNC(=O)[C@@H]2CCCN2C(=O)OC(C)(C)C)CC1)C(=O)O (stereo not given in full) has an activation of 1.33%. With CCOC(=O)c1cccc(NC(=O)CN2C(=O)C3CC=CCC3C2=O)c1 (stereo not given) the activation was 0.82%. With NC(=O)c1ncn([C@@H]2O[C@H](C(=O)O)[C@@H](O)[C@H]2O)n1 the activation was 3.51%. In the case of COc1cccc(C(O)c2ncc(-c3ccc4ccccc4c3)[nH]2)c1 (stereo not given), the activation was 0.0285%. Molecule COc1ccc(NC(=O)c2sc(=O)n(Cc3ccc(S(=O)(=O)N(C)C)cc3)c2C)cc1 has an activation of -1.18%. For COC(=O)[C@H](CC(C)C)NC(=O)N1CCCCC1C (stereo not given in full), the activation was 39.6% (active). For CCOC(=O)N1CCN(C(=O)C[C@@H]2C[C@@]3(C(=O)OC)CC(C)(C)CC=C3N(Cc3ccco3)C2=O)CC1, the activation was 0.171%.
